A number with no mark means an inactive call. Inconclusive results are not listed. Activity calls are given as the source filed them. Unless noted, calls follow the shape of the dose curve; as a rule, active = well fitted curve in the direction sought with a large enough effect; inconclusive = small, poorly fitted or top-dose-only effect, or another doubt; inactive = no such curve, though single readings can be large; an effect the other way counts as inactive or inconclusive.

The target of test [1] is Cytochrome P450 1A2 (Homo sapiens) (UniProt P05177). In words: p450-cyp1a2 (AID 410; calls by dose curve; also: potency is read from the fitted curve at half-maximal effect). Summed up:
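Read-out is luminescence from luciferin produced by CYP1A2 demethylation of Luciferin-ME (100uM, at Km). Detection reagent stopped the 60 min NADPH-dependent reaction; signals were normalized to 57 uM furafylline.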

Test [2] deals with Glucocorticoid receptor (Homo sapiens) (UniProt P04150). Description: GR-GFP Redistribution (AID 450;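 active = compounds whose dose series gives a full or clear partial fitted curve of increased nuclear translocation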; also: potency is read from the fitted curve at half-maximal effect).
Sequence of Glucocorticoid receptor (Homo sapiens) (P04150 whole entry, looked up, the tested form may be a part): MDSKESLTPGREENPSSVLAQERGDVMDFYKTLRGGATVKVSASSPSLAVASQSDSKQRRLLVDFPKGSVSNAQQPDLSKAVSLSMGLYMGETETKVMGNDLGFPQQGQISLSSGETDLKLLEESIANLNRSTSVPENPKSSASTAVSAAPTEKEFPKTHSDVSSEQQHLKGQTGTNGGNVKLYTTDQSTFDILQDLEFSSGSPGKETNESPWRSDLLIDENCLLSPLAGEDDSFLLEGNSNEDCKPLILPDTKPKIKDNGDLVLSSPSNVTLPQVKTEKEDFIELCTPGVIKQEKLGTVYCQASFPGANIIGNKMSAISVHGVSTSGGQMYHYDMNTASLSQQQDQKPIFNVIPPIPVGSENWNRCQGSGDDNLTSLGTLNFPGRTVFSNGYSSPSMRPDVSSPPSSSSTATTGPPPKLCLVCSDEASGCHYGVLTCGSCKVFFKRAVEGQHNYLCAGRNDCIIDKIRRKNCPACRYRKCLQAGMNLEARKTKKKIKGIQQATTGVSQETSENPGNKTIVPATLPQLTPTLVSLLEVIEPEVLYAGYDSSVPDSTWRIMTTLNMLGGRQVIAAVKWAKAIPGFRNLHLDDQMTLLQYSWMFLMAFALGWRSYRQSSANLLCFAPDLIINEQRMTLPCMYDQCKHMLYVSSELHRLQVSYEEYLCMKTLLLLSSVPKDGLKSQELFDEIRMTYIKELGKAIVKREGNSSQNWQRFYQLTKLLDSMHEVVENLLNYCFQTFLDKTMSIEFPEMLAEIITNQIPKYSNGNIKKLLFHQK
For test [3] the target is unchanged. Description: GR-EFC Redistribution (AID 451; calls by dose curve; also: potency is read from the fitted curve at half-maximal effect). The following applies: CHO-K1 GR-EFC translocation, beta-gal luminescence, 2 h. Summed up: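 Translocation of GR-ED fusion to nuclear EA restores b-gal, read by luminescence after 1 h room-temperature detection. Engineered CHO-K1 biosensor cells, 1,000/well, exposed 2 h at 37 C to titrations up to 46 uM final.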
Test [4] addresses Mitogen-activated protein kinase 10 (Mus musculus) (UniProt Q61831). Description: JNK3 AlphaScreen Assay (AID 530; active = well fitted curve in either direction with a large enough effect, not every such curve was filed as active;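 also: kinase came from lysate of stimulated human HepG2 cells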; also: potency is read from the fitted curve at half-maximal effect). Summed up: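 Kinase buffer: 20 mM Tris-HCl pH 7.6, 10 mM MgCl2, 1 mM DTT, 0.1 mM Na3VO4, 0.01% Tween-20; ATP 10 uM. Substrate biotin-GST-cJun(1-79), enzyme from activated HepG2 lysates. Detection by Ser73 phospho-antibody AlphaScreen.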
The target in test [5] is 3',5'-cyclic-AMP phosphodiesterase 4B (Homo sapiens) (UniProt Q07343). In words: qHTS Assay for Inhibitors of PDE-IV (AID 607; active = well fitted activation curve with a large enough effect in the main read-out, with a control signal flat, not every such curve was filed as active). The method, boiled down: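 ACTOne HEK293 cells carry a modified cAMP-gated CNG channel and express endogenous PDE4; plated 1000 cells/well, compounds up to 22.9 uM final. Membrane-potential dye fluorescence (ex 535/em 590) was read; parental cells received 10 uM forskolin + 100 uM RO 20-1724.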
Sequence of 3',5'-cyclic-AMP phosphodiesterase 4B (Homo sapiens) (Q07343 whole entry, looked up): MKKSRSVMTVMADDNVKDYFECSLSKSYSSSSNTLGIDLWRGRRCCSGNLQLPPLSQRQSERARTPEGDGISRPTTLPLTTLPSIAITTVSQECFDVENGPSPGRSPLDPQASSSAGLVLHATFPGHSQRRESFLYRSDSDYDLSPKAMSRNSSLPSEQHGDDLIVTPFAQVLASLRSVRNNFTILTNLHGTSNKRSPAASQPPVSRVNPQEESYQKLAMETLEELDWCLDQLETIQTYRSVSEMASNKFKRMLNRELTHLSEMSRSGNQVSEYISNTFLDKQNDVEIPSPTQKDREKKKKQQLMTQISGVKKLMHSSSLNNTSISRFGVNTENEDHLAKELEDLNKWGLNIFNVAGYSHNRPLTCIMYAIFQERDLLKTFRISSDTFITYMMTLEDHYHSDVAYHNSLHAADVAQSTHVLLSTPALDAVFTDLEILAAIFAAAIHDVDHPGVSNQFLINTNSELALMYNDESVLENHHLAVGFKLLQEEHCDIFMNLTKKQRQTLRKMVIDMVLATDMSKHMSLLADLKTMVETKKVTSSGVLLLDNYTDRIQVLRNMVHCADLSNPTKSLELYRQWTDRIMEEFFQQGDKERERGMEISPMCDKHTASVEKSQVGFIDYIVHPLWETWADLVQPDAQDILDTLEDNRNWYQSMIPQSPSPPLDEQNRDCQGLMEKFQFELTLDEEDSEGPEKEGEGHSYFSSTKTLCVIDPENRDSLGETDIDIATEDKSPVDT

Test [6] deals with Cytochrome P450 2C9 (Homo sapiens) (UniProt P11712). In words: qHTS Assay for Inhibitors and Substrates of Cytochrome P450 2C9 (AID 883). Also: nearly all actives have a fitted effect of over 60% in size. Also: potency is read from the fitted curve at half-maximal effect. The method, boiled down:
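Luminescent read-out of deoxyluciferin hydroxylation, normalized to 57uM sulphaphenazole (AC100). Reaction: 10nM enzyme, 100uM Luciferin-H (equal to KM), 25mM KPO4, 10 min compound preincubation, then 60 min with NADPH regeneration, both at 37C.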

Test [7] has as its target Cytochrome P450 3A4 (Homo sapiens) (UniProt P08684). In words: qHTS Assay for Inhibitors and Substrates of Cytochrome P450 3A4 (AID 884). Also: nearly all actives have a fitted effect of over 50% in size. Also: potency is read from the fitted curve at half-maximal effect. Summed up: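 Luminescent readout of luciferin produced by CYP3A4 (20 nM) dealkylation of Luciferin-PPXE, 25 uM (its KM). NADPH-driven reaction ran 60 min at RT after 10 min compound preincubation; data scaled to 57 uM ketoconazole as 100% inhibition.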

In test [8] the target is Cytochrome P450 2D6 (Homo sapiens) (UniProt P10635). In words: qHTS Assay for Inhibitors and Substrates of Cytochrome P450 2D6 (AID 891). Also: nearly all actives have a fitted effect of over 60% in size. Also: potency is read from the fitted curve at half-maximal effect. The method, boiled down:
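Luminescent read-out of luciferin formed by 5 nM human CYP2D6 demethylating 30 uM Luciferin-ME EGE (Km level) over 60 min at room temperature after NADPH regeneration addition. Data normalized to full inhibition by 1.43 uM quinidine.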

For test [9], the target named is DNA dC->dU-editing enzyme APOBEC-3G (Homo sapiens) (UniProt Q9HC16). Description: qHTS for inhibitors of Vif-A3G interactions: Validation (AID 588379). Summed up: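 Yellow fluorescence (Ex 488, Em 500-530) of Vif-coexpressing HeLa A3G-eYFP cells, scanned by Acumen cytometer, reports blocked A3G degradation. Cells plated at 700/well overnight at 37 deg C before compound addition, then a further overnight compound incubation at 37 deg C.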
Sequence of DNA dC->dU-editing enzyme APOBEC-3G (Homo sapiens) (Q9HC16 whole entry, looked up): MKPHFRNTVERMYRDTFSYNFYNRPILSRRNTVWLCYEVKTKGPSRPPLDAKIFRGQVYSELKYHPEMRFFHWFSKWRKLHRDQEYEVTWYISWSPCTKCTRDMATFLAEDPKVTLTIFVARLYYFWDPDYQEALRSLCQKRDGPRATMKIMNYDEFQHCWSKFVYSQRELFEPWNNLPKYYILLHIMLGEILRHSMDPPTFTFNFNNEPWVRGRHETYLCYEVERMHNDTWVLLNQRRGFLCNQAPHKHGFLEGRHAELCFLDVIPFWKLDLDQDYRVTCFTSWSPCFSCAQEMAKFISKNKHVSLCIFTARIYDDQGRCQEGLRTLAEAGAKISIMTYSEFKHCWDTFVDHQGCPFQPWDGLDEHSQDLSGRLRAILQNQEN

The target of test [10] is Cytochrome P450 3A4 (Homo sapiens) (UniProt P08684). Description: qHTS Assay for Activators of Cytochrome P450 3A4 (AID 885). Also: nearly all actives have a fitted effect of over 65% in size. Summed up: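 CYP3A4 activity: Luciferin-PPXE O-dealkylation, 25uM substrate, 200mM KPO4, RT throughout. Read-out is luciferase luminescence; higher values reflect activation.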
Sequence of Cytochrome P450 3A4 (Homo sapiens) (P08684 whole entry, looked up): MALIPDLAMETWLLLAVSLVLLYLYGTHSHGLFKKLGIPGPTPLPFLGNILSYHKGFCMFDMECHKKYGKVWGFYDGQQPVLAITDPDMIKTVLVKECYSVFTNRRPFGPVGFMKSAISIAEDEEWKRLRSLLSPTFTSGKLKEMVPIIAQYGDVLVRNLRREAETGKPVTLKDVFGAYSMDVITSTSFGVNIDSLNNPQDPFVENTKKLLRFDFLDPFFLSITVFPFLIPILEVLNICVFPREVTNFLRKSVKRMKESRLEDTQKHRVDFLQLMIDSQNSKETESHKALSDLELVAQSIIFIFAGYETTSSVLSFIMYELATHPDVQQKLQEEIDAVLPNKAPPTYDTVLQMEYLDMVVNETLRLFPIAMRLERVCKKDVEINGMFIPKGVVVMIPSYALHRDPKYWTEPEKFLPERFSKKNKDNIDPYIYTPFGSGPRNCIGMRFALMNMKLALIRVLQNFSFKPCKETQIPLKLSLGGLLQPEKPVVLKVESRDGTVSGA
Test [11] deals with Cytochrome P450 2C19 (Homo sapiens) (UniProt P33261). Description: qHTS Assay for Inhibitors and Substrates of Cytochrome P450 2C19 (AID 899). Also: potency is read from the fitted curve at half-maximal effect; nearly all actives have a fitted effect of over 60% in size. The method, boiled down:
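Luminescence readout of luciferin formed from 10uM Luciferin-H EGE (KM level) by 5 nM CYP2C19 in 50mM KPO4. 60 min NADPH-driven reaction at 37C after 10 min compound preincubation; data scaled to 57uM ketoconazole inhibition.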

Sequence of Cytochrome P450 2C9 (Homo sapiens) (P11712 whole entry, looked up): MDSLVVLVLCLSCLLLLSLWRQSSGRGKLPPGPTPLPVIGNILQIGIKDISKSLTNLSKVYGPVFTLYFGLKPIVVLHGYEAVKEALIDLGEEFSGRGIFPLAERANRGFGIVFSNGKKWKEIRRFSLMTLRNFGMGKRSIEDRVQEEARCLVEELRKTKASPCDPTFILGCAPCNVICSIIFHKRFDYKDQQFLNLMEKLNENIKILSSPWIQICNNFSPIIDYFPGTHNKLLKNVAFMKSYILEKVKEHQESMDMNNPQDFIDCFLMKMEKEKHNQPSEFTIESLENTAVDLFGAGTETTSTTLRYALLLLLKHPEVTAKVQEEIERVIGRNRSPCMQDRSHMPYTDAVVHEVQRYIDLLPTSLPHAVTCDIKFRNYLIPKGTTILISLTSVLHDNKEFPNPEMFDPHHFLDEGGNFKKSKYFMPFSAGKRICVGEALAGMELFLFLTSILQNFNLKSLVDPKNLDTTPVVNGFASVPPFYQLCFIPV
Sequence of Cytochrome P450 1A2 (Homo sapiens) (P05177 whole entry, looked up): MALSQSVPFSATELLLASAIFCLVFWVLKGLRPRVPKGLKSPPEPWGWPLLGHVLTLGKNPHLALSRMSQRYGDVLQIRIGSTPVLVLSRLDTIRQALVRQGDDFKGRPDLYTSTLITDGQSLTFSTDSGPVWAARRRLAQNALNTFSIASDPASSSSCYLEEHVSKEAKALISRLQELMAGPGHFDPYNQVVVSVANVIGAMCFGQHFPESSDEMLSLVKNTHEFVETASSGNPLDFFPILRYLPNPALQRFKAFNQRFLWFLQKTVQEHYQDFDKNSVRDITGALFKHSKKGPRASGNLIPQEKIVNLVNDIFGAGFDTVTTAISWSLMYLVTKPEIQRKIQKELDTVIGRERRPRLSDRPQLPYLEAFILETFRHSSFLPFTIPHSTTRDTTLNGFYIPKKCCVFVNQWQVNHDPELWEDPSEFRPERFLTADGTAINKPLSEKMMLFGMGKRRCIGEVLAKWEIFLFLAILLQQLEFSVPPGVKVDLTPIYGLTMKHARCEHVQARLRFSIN
Sequence of Cytochrome P450 2D6 (Homo sapiens) (P10635 whole entry, looked up): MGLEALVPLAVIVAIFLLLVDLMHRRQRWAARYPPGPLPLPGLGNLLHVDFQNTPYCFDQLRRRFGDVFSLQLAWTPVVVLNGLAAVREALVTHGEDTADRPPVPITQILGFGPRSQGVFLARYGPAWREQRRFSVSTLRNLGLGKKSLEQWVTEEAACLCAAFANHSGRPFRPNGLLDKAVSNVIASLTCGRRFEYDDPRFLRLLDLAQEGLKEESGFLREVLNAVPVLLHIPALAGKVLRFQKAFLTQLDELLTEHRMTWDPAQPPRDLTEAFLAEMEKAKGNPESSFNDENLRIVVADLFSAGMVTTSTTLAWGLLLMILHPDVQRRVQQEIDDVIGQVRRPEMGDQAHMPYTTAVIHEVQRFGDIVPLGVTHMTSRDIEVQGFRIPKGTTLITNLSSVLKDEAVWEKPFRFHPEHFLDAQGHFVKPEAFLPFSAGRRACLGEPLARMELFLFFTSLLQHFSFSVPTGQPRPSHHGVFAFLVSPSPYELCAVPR
Sequence of Cytochrome P450 2C19 (Homo sapiens) (P33261 whole entry, looked up): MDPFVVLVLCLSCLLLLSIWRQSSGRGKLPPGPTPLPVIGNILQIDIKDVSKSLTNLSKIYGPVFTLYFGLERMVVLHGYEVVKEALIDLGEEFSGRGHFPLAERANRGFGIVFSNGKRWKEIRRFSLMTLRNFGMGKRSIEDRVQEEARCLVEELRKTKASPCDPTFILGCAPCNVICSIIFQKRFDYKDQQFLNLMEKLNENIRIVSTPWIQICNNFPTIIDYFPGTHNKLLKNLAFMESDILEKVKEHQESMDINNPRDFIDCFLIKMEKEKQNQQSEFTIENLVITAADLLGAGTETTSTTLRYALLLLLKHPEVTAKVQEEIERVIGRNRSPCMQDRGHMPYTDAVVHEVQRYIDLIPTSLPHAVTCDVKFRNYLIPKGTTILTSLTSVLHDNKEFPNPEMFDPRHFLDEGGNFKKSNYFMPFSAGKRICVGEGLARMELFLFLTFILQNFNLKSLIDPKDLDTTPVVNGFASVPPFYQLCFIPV

In the case of `Cn1ccc(O)c(C#N)c1=O`, the Potency result in [1], in test [4], in test [5], in test [6], in test [7] and in test [8] was “inactive” in each case. Moreover, the Potency in [2] and in test [3] was greater than 46 µM in each case. Also, the compound was classed as inactive in [9].

`O=C(CCc1ccc(O)cc1)c1c(O)cc(O)cc1O[C@@H]1O[C@@H](CO)[C@@H](O)[C@@H](O)[C@H]1O`: the Potency entry in [1], in test [4], in [5] and in test [8] was “inactive” throughout. The Potency in [2] was greater than 46 µM; in test [3] it was greater than 46 µM; in test [6] it was 31.6 µM (active).

Take `COc1cccc(-c2cc(=O)c3cc(O)ccc3o2)c1`: the Potency is 1.58 µM (active) in test [1]; greater than 46 µM in test [2]; greater than 46 µM in [3]; 15.8 µM (active) in [7]; 25.1 µM (active) in [11]. Moreover, the Potency result in [4], in [5], in test [10] and in [8] was “inactive” each time. Also, the compound was classed as inactive in test [9].

In the case of `COc1cc2c(cc1OC)-c1c(OC)c(OC)cc3ccnc(c13)C2=O`, the Potency in [1] is 0.0794 µM (active); in [2], greater than 46 µM; in test [3], greater than 46 µM; in test [7] it was 2.51 µM (active). The Potency entry in test [4] and in test [10] was “inactive” throughout. Also, the compound was called inactive in [9].

With `O=c1cc(-c2ccccc2O)oc2c1ccc1ccccc12`, the Potency in [1] was 0.501 µM (active); in [2] it was greater than 46 µM; in test [3], greater than 46 µM. Further, the Potency entry in [4], in [5], in test [6], in test [10] and in test [8] was “inactive” in each case. The compound was classed as inactive in test [9].

For `COc1ccc2oc(-c3ccccc3)c(OC)c(=O)c2c1`, the Potency was 0.501 µM (active) in test [1]; greater than 46 µM in test [2]; greater than 46 µM in test [3]; 25.1 µM (active) in [6]; 31.6 µM (active) in test [7]. The Potency result in test [4], in test [5] and in test [10] was “inactive” throughout. Besides, the compound was called inactive in test [9].

Regarding `C=CC1=C(C)C2=Cc3c(C=C)c(C)c4[n]3[Sn+2][n]3c(c(C)c(CCC(=O)O)c3=CC3=NC(=C4)C(C)=C3CCC(=O)O)=CC1=N2`, the Potency in [1] was 39.8 µM (active); in [2], greater than 46 µM; in test [3], greater than 46 µM; in test [4], 1 µM [activator] (active); in test [8] it was 1.26 µM (active). In addition, the compound was called inactive in test [9].

For `CCCc1c(OCCCOc2ccc(OCC(=O)O)cc2)ccc(CC=O)c1O`, the Potency in [1] was 31.6 µM (active); in test [2], greater than 46 µM; in test [3], greater than 46 µM. Further, the Potency result in test [4] and in test [5] was “inactive” throughout. The result in [9] was inactive.
